Results filed as inconclusive are left out. A call without a number means that no potency is given here. Calls of active or inactive are those of the source. Unless noted, calls follow the shape of the dose curve; as a rule, active = well fitted curve in the direction sought with a large enough effect; inconclusive = small, poorly fitted or top-dose-only effect, or another doubt; inactive = no such curve, though single readings can be large; an effect the other way counts as inactive or inconclusive.
Legend:
[1] = test system: Zika virus NS2B-NS3 protease (linked construct); experiment: Primary screen NINDS Rhodamine qHTS for Zika virus inhibitors (AID 1347160); also: nearly all actives have a fitted effect of over 55% in size
Method in brief: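 Rhodamine110-peptide cleavage (1.5 µM substrate) by 25 nM linked NS2B-NS3 enzyme at pH 8.0 (Tris, Tween 20), after 15 min RT preincubation with compounds; 15-min fluorescence change normalized to controls and Hill-fitted.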

[2] = target: Cytochrome P450 2D6 (Homo sapiens) (UniProt P10635); experiment: Cytochrome P450 family 2 subfamily D member 6 (CYP2D6) small molecule antagonists: luciferase biochemical (cell-free) qHTS assay (AID 1645840; active = well fitted curve in the direction sought with a large enough effect in the repeat runs; an effect the other way counts as inactive or inconclusive; also: potency is read from the fitted curve at half-maximal effect; nearly all actives have a fitted effect of over 55% in size)
Method in brief: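 P450-Glo CYP2D6 system: proluciferin substrate converted by enzyme to luciferin, read by luminescence proportional to activity. Enzyme-substrate mix with compound 10 min at room temperature, then NADPH regeneration 1 h before detection reagent.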

[3] = target: Cytochrome P450 2C9 (Homo sapiens) (UniProt P11712); experiment: Cytochrome P450 family 2 subfamily C member 9 (CYP2C9) small molecule antagonists: luciferase biochemical (cell-free) qHTS assay (AID 1645842; active = well fitted curve in the direction sought with a large enough effect in the repeat runs; an effect the other way counts as inactive or inconclusive; also: potency is read from the fitted curve at half-maximal effect; nearly all actives have a fitted effect of over 55% in size)
Method in brief: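 P450-Glo CYP2C9 system: proluciferin substrate with enzyme in mix containing 0.4% BSA, 10 min at room temperature, then NADPH regeneration solution added and incubated 1 h at 37C. Detection reagent stopped reaction; luminescence read after 20 min as RLU.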

[4] = Primary qHTS for inhibitors of nuclear receptor binding SET domain protein 2 (NSD2) in an isogenic RCH-ACV NSD2 p.E1099K mutant (9B) (AID 1645876); also: potency is read from the fitted curve at half-maximal effect; nearly all actives have a fitted effect of over 70% in size
[5] = Primary qHTS for inhibitors of nuclear receptor binding SET domain protein 2 (NSD2) in an RCH-ACV wild type WT cells (2C) (AID 1645877); also: potency is read from the fitted curve at half-maximal effect; nearly all actives have a fitted effect of over 70% in size
[6] = target: Glutathione peroxidase 1 (Homo sapiens) (UniProt P07203); experiment: Primary qHTS Assay for Inhibitors of Recombinant Selenoprotein Glutathione Peroxidase 1 (GPX1) (AID 1845191); also: nearly all actives have a fitted effect of over 65% in size
Method in brief: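 GR-coupled readout: NADPH consumption tracked by fluorescence, ex 340/em 450 nm, at t=0 and after 15 min at RT. Final mix 10 nM GPX1, 1 mM GSH, 0.5 mM CHP, 0.5 mM NADPH, 100 nM GR, 0.01% BSA, following 30 min enzyme–compound preincubation.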

[7] = target: Phospholipid hydroperoxide glutathione peroxidase GPX4 (Homo sapiens) (UniProt P36969); experiment: Primary qHTS Assay for Inhibitors of Recombinant Selenoprotein Glutathione Peroxidase 4 (GPX4) (AID 1845192); also: nearly all actives have a fitted effect of over 65% in size
Method in brief: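 Steps: GPX4 plus compound, 30 min RT; add GR/GSH/NADPH master mix; start with cumene hydroperoxide; read 340/450 nm fluorescence at 0 and 15 min. Finals were 200 nM GPX4, 1 mM GSH, 0.5 mM CHP, 0.5 mM NADPH, 100 nM GR.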

[8] = target: Luciferin 4-monooxygenase (Photinus pyralis) (UniProt P08659); experiment: Primary firefly luciferase (FLuc) qHTS assay for identification of artifact compounds. (AID 1845220); settings: outcome: dose series up to 54.1 µM unless noted; also: nearly all actives have a fitted effect of over 60% in size
Method in brief: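 Enzymatic FLuc inhibition assay: compounds pre-exposed to luciferin/ATP (10 uM each) for 15 min, then purified P. pyralis enzyme at 10 nM added. Read-out: luminescence at 5 min.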

[9] = Primary fluorescence-based thiol-reactive (MSTI) qHTS assay for identification of artifact compounds. (AID 1845221);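 also: thiol-reactive compounds lower the probe fluorescence signal; nearly all actives have a fitted effect of over 65% in size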
Method in brief: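 qHTS titration of compound; 4 uM MSTI, PBS pH 7.4, 2% DMSO; 1 h RT, dark; fluorescence 525/598 nm; normalized to Acetyl-MSTI and MSTI; 4-parameter Hill fit.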

[10] = test system: Nanoluciferase (engineered Oplophorus gracilirostris luciferase); experiment: Primary Nanoluciferase (NLuc) qHTS assay for identification of artifact compounds. (AID 1845222);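 also: NLuc secreted into diluted conditioned medium of S16 cells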
Method in brief: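 S16 cell supernatant NLuc, 1:55; cpds qHTS; 15 min RT dark; Nano-Glo substrate 1:100, 5 min; luminescence; Hill fit of % inhibition.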

[11] = test system: HeLa; experiment: Primary qHTS to identify gynecologic anti-cancer compounds using libraries of approved drugs and bioactive compounds (AID 1345084); settings: Gynecologic cancer cell panel viability, ATPlite luminescence, 48 h; series mostly up to 57.5 µM; also: nearly all actives have a fitted effect of over 55% in size
Method in brief: (§1)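 Cells, 1,000 per well, were allowed to settle for 16 h at 37 C before compound addition. Five concentrations were tested for 48 h, and viability was read by ATPlite luminescence after 15 min at room temperature.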

[12] = test system: Tov-21-G; experiment: as above; settings: Gynecologic cancer cell panel viability, ATPlite luminescence, 48 h; series mostly up to 57.5 µM
Method in brief: as §1

[13] = P-glycoprotein substrates identified in KB-8-5-11 adenocarcinoma cell line, qHTS therapeutic library screen (AID 1346987); also: nearly all actives have a fitted effect of over 65% in size
Method in brief: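 Compounds are pinned in dose-response onto KB-8-5-11 cells (500 cells/well, colchicine-free medium) and left 72 h at 37 degree C. CellTiter-Glo luminescence then yields AC50 values.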

[14] = test system: Zika virus NS2B-NS3 protease (unlinked complex); experiment: Primary screen GU Rhodamine qHTS for Zika virus inhibitors: Unlinked NS2B-NS3 protease assay (AID 1347159); also: nearly all actives have a fitted effect of over 60% in size
Method in brief: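 Percent inhibition came from the 15-min rise in Rhodamine110 fluorescence (1.5 microM substrate, ~15% conversion), normalized to no-inhibitor and no-enzyme wells and Hill-fitted. Unlinked protease, 25 nM, pH 8.0 Tris buffer; compounds up to 114 microM, 15-min preincubation.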

[15] = target: Calcium and integrin-binding protein 1 (Homo sapiens) (UniProt Q99828); experiment: Primary qHTS for Identification of Calcium Integrin Binding Protein 1 (CIB1) Competitor (AID 1508620);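 also: GST tagged CIB1 binding a fluorescein labelled alphaIIb integrin peptide tracer; top concentration of the series differs between compounds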
Method in brief: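 Fluorescence polarization competition: GST-tagged CIB1 (1 uM final) preincubated with compound 15 min at room temperature, then FITC-labelled alphaIIb peptide (100 nM final) added. After 15 min at room temperature, polarization read at Ex 480/Em 540.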

[16] = test system: JEG-3; experiment: Primary qHTS to identify gynecologic anti-cancer compounds using libraries of approved drugs and bioactive compounds (AID 1345084); settings: Gynecologic cancer cell panel viability, ATPlite luminescence, 48 h; series mostly up to 57.5 µM; also: nearly all actives have a fitted effect of over 55% in size
Method in brief: as §1

[17] = qHTS for Inhibitors of the Functional Ribonucleoprotein Complex (vRNP) of Lassa (LASV) Arenavirus: LASV Primary Screen - GLuc reporter signal (AID 1347082; calls by dose curve; tested in HEK293 reporter line; also: nearly all actives have a fitted effect of over 60% in size)
[18] = target: Luciferin 4-monooxygenase (Photinus pyralis) (UniProt P08659); experiment: Biochemical firefly luciferase enzyme assay for NPC (AID 624030);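 also: purified P. pyralis luciferase at 10 nM with luciferin and ATP substrate; nearly all actives have a fitted effect of over 70% in size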
Method in brief: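 Purified P. pyralis luciferase at 10 nM in 50 mM Tris Acetate (final), luminescence read within 5 minutes of enzyme addition to compounds. Activity normalised to PTC124 versus DMSO; concentration-response curves classed by r2, magnitude and activity.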

[19] = qHTS for Inhibitors of the Functional Ribonucleoprotein Complex (vRNP) of Lassa (LASV) Arenavirus: Viability assay - alamar blue signal for LASV Primary Screen (AID 1347083; calls by dose curve; tested in HEK293 reporter line; also: nearly all actives have a fitted effect of over 80% in size)
[20] = qHTS for Inhibitors of the Functional Ribonucleoprotein Complex (vRNP) of Lymphocytic Choriomeningitis Arenaviruses (LCMV): Viability assay - alamar blue signal for LCMV Primary Screen (AID 1347085; calls by dose curve; tested in HEK293 reporter line; also: nearly all actives have a fitted effect of over 80% in size)
[21] = target: Nucleoprotein (Lymphocytic choriomeningitis virus (strain Armstrong)) (UniProt P09992); experiment: qHTS for Inhibitors of the Functional Ribonucleoprotein Complex (vRNP) of Lymphocytic Choriomeningitis Arenaviruses (LCMV): LCMV Primary Screen - GLuc reporter signal (AID 1347086; calls by dose curve; also: nearly all actives have a fitted effect of over 70% in size)
[22] = test system: astro; experiment: Drug repurposing screens with cells derived from glioblastoma tumor samples (AID 1345199); settings: viability, ATP luminescence, 48 h; series mostly up to 45.9 µM; also: potency is read from the fitted curve at half-maximal effect; nearly all actives have a fitted effect of over 40% in size
Method in brief: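 Primary testing used CD133+ neurospheres from four GBM patients, seven concentrations, 48 h exposure and ATP-based viability; confirmation added three slower-growing patient lines.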

[23] = test system: Zika virus NS2B-NS3 protease; experiment: Primary screen GU AMC qHTS for Zika virus inhibitors (AID 1347154); also: nearly all actives have a fitted effect of over 70% in size
Method in brief: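 Unlinked Zika NS2B hydrophilic domain–NS3 protease complex at 25 nM in 10 mM Tris-HCl pH 8.0, 0.01% Tween 20, with an AMC peptide substrate. Fluorescence change (340/450 nm) over 15 min at room temperature, normalized to controls, fitted to 4-parameter Hill.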

[24] = target: Catechol O-methyltransferase (Homo sapiens) (UniProt P21964); experiment: Confirmatory Screen for Target Class Profiling of Small Molecule Inhibitors of Methyltransferases (AID 1745852; calls by dose curve); settings: MTase-Glo luminescence, SAH detection, recombinant enzyme; measured here: COMT max response; stronger effect = lower value
[25] = target: Guanidinoacetate N-methyltransferase (Homo sapiens) (UniProt Q14353); experiment: as above; settings: activity change, negative = inhibition: at 57.3 µM (top of the series) unless noted
[26] = target: Nicotinamide N-methyltransferase (Homo sapiens) (UniProt P40261); experiment: as above; settings: MTase-Glo luminescence, SAH detection, recombinant enzyme; measured here: NNMT max response; stronger effect = lower value
[27] = target: Phenylethanolamine N-methyltransferase (Homo sapiens) (UniProt P11086); experiment: as above; settings: MTase-Glo luminescence, SAH detection, recombinant enzyme; measured here: PNMT max response; stronger effect = lower value
Sequence of Phenylethanolamine N-methyltransferase (Homo sapiens) (P11086 whole entry, looked up): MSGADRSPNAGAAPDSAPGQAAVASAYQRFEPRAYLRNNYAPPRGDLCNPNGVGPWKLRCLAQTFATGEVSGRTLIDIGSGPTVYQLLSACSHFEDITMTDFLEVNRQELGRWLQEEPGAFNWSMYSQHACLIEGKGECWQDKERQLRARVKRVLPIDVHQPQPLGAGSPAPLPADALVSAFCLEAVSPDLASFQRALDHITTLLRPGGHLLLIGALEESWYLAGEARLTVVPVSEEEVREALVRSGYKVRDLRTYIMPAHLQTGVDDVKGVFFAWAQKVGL

Sequence of Glutathione peroxidase 1 (Homo sapiens) (P07203 whole entry, looked up): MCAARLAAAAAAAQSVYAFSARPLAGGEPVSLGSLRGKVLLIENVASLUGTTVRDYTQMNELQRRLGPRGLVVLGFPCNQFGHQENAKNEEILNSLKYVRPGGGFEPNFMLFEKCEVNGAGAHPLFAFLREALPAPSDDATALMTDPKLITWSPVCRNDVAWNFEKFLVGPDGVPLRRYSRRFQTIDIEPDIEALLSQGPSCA
Sequence of Cytochrome P450 2C9 (Homo sapiens) (P11712 whole entry, looked up): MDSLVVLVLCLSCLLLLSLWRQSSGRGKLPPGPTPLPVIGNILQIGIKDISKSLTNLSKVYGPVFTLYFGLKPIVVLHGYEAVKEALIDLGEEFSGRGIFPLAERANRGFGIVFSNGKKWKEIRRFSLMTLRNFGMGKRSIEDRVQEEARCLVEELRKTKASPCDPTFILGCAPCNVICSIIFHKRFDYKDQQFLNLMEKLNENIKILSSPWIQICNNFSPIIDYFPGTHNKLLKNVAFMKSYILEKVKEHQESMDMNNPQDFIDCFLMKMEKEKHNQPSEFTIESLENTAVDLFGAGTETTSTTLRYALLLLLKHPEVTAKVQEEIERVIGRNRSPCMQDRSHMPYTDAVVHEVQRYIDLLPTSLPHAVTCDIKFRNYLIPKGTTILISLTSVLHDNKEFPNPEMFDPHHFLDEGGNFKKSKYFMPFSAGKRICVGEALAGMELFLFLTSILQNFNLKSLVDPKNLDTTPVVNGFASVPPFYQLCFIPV
Sequence of Nicotinamide N-methyltransferase (Homo sapiens) (P40261 whole entry, looked up): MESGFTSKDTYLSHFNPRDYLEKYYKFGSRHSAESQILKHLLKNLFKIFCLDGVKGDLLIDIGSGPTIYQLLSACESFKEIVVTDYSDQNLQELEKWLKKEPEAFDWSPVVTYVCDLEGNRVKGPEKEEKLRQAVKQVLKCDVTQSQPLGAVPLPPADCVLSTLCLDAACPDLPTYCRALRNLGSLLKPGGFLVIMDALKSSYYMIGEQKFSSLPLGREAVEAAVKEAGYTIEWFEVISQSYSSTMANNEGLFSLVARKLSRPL
Sequence of Cytochrome P450 2D6 (Homo sapiens) (P10635 whole entry, looked up): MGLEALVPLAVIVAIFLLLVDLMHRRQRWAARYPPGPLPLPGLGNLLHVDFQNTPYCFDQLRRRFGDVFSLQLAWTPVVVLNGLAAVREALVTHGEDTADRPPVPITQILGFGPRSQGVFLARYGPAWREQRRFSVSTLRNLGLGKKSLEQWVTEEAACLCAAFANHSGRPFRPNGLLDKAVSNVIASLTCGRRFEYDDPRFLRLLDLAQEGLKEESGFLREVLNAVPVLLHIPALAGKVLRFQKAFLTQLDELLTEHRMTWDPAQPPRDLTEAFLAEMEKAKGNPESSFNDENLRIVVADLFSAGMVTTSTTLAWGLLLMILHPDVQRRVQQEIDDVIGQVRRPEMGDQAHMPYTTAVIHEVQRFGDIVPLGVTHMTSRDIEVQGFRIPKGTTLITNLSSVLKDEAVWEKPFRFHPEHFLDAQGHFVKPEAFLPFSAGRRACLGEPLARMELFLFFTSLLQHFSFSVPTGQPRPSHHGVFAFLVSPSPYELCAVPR
Sequence of Catechol O-methyltransferase (Homo sapiens) (P21964 whole entry, looked up): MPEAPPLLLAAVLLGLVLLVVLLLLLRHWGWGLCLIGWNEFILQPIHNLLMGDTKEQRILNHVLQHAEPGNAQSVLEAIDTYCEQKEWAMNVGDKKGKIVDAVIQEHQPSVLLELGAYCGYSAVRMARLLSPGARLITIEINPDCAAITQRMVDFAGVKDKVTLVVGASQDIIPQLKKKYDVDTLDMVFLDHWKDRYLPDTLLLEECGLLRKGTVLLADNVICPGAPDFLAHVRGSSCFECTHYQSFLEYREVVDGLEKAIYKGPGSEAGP
Sequence of Calcium and integrin-binding protein 1 (Homo sapiens) (Q99828 whole entry, looked up): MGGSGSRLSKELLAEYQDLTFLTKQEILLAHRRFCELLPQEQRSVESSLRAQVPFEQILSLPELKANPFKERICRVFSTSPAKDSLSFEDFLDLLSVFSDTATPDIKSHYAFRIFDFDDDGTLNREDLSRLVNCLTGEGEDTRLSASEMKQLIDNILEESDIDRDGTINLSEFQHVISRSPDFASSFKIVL
Sequence of Luciferin 4-monooxygenase (Photinus pyralis) (P08659 whole entry, looked up): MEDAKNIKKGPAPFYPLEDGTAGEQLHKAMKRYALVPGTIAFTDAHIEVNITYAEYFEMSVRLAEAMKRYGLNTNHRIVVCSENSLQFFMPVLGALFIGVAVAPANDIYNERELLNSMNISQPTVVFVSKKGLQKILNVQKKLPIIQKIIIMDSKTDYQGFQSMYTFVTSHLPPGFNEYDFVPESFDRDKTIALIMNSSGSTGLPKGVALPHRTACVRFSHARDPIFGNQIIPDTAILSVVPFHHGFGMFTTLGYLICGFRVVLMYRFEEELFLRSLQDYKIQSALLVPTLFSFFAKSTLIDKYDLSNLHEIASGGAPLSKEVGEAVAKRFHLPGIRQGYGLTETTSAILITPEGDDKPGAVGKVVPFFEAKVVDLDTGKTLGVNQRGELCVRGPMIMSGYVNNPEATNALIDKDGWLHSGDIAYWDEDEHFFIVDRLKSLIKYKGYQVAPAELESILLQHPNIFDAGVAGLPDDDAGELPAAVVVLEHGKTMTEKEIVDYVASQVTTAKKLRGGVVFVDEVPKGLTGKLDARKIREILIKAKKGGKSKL
Sequence of Nucleoprotein (Lymphocytic choriomeningitis virus (strain Armstrong)) (P09992 whole entry, looked up): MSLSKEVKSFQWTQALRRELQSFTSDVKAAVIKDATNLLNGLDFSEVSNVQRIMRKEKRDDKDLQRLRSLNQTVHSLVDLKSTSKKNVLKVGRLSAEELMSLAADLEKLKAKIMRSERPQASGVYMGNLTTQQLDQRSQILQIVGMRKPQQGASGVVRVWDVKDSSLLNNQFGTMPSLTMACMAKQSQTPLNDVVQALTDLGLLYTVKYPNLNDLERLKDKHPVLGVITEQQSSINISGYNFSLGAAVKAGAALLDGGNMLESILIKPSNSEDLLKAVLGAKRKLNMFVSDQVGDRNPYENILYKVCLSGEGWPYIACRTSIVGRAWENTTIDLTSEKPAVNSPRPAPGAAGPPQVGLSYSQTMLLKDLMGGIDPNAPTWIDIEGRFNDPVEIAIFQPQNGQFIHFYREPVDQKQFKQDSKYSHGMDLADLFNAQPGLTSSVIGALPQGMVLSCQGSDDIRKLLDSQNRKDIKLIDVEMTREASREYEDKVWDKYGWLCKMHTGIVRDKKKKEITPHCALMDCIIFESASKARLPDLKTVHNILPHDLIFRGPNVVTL
Sequence of Phospholipid hydroperoxide glutathione peroxidase GPX4 (Homo sapiens) (P36969 whole entry, looked up): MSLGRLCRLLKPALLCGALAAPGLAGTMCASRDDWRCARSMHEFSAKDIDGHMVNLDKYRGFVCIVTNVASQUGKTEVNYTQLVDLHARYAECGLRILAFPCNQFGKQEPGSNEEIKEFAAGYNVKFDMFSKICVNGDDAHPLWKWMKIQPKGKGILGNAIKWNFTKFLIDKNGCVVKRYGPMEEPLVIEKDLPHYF

CN(C(=O)CN1C(=O)COc2cc(Cl)c(Cl)cc21)[C@@H](CN1CCCC1)c1ccc(-c2cccc(C(N)=O)c2)cc1
Potency [1]: inactive
Potency [2]: 16.9 µM (active)
Potency [3]: 13.5 µM (active)
Potency [4]: 8.17 µM (active)
Potency [5]: 7.28 µM (active)
Potency [6]: inactive
Potency [7]: inactive
outcome [8]: inactive
Potency [9]: inactive
Potency [10]: inactive
Potency [11]: inactive
Potency [12]: inactive

CC1=CC2/C=C(\C)CCC(O)C(O)C(O)CC(=O)C23C(=O)NC(CC(C)C)C3C1C (stereo not given)
Potency [13]: inactive
Potency [14]: inactive
Potency [1]: inactive
Potency [15]: inactive
Potency [4]: 4.47 µM (active)
Potency [5]: 3.17 µM (active)
Potency [6]: inactive
outcome [8]: inactive [at 25.7 µM]
Potency [9]: inactive
Potency [10]: inactive
Potency [16]: inactive

COc1cc([C@@H]2c3cc4c(cc3C[C@H]3COC(=O)[C@@H]32)OCO4)cc(OC)c1O
Potency [17]: inactive

CCCCCc1cc(O)c2c(c1)OC(C)(C)c1ccc(C)cc1-2
Potency [18]: inactive
Potency [17]: inactive
Potency [19]: inactive
Potency [20]: inactive
Potency [21]: inactive
Potency [22]: 22.4 µM (active)

CO[C@H]1[C@@H](O)[C@@H](C)O[C@H](O[C@H]2[C@H](Oc3cccc4c(O)c5c(=O)oc6ccc(C)c7c(=O)oc(c34)c5c67)O[C@H](C)[C@H](O)[C@@H]2O)[C@@H]1O
Potency [17]: inactive

O=C1NC(=O)c2c1c1c3ccccc3[nH]c1c1[nH]c3ccccc3c21
Potency [13]: inactive
Potency [17]: inactive
Potency [23]: inactive
activity [24]: -2.49%
Potency [25]: inactive
activity [26]: -2.73%
activity [27]: -3.39%
Potency [6]: inactive

COc1ccc(C2COc3cc(O)ccc3C2)c(OC)c1O (stereo not given)
Potency [17]: inactive
